Reference: PubChem BioAssay (NCATS)
“And” between values parts separate entries of the source, which are not always exact repeats. Identical values can stand only once. Records with an inconclusive call do not appear. A call without a number means that no potency is given here. Some compounds were tested as several samples or in several runs, with calls that do not always agree. The source made the active and inactive calls. Unless noted, the call rests on the fitted dose curve; in most records, active means well fitted curve in the direction sought with a large enough effect; inconclusive means small, poorly fitted or top-dose-only effect, or another doubt; inactive means no such curve, though single readings can be large; an effect the other way counts as inactive or inconclusive.

Experiments:
[1] = target: Voltage-gated inwardly rectifying potassium channel KCNH2 (Homo sapiens) (UniProt Q12809); assay: qHTS Assay for Small Molecule Inhibitors of the Human hERG Channel Activity (AID 588834);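 further: lower thallium flux fluorescence means stronger hERG block; nearly all actives have a fitted effect of over 50% in size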; further: potency means the concentration at half of the fitted maximal effect
Method in brief: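 hERG-BacMam U2OS, 2000 cells/well; 0.7X FluxOR loading 1 hr RT dark; cpd ~10 min 37 °C; stim buffer; FDSS fluorescence 2 min @ 1 s; AC50 Hill fit.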

[2] = MultiTox-Fluor Cytotoxicity Assay - LYMP1-001 - Live Cells (AID 947)
[3] = MultiTox-Fluor Cytotoxicity Assay - LYMP1-002 - Dead Cells (AID 960); further: nearly all actives have a fitted effect of over 60% in size
Method in brief: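 Human lymphoblastoid cells (LYMP1-002), 2500/well in complete medium, were exposed to compounds for 16 hr at 37 C. Dead-cell protease activity was read as bis-AAF-R110 fluorescence (Ex/Em 485/520), normalized to DMSO and 15 uM tetraoctylammonium bromide; AC50 from Hill fits.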

[4] = Cell Viability - LYMP2-009 (AID 968); further: series mostly up to about 92 µM; nearly all actives have a fitted effect of over 55% in size
[5] = Cell Viability - LYMP2-024 (AID 988); further: nearly all actives have a fitted effect of over 60% in size
Method in brief: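 Human lymphoblastoid cells (2500/well) in complete medium were preincubated 5 hr at 37 C, then exposed to compounds for 24 hr at 37 C. Intracellular ATP was read by CellTiter-Glo luminescence; AC50 from Hill-equation fits of concentration-response data.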

[6] = target: Estrogen receptor (Homo sapiens) (UniProt P03372); assay: qHTS assay for small molecule antagonists of estrogen receptor alpha signaling (AID 588513; active means well fitted curve in the direction sought with a large enough effect in the signal ratio, with a control signal flat, not every such curve was filed as active; the % refers to the signal ratio)
Method in brief: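 Fluorescence from CCF4 substrate after 2 h at room temperature gave reporter activity; cells had been exposed to compound and 0.5nM 17-beta-estradiol for 18 h at 37 C. Hill-equation fitting yielded IC50 and maximal response.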

[7] = target: Estrogen receptor (Homo sapiens) (UniProt P03372); assay: qHTS assay for small molecule agonists of estrogen receptor alpha signaling (AID 588514; calls by dose curve; further: nearly all actives have a fitted effect of over 70% in size; further: potency means the concentration at half of the fitted maximal effect)
Method in brief: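 ER-alpha-UAS-bla GripTite HEK 293 cells in medium with 2% charcoal/dextran-treated FBS were treated with compound titrations at 37 C for 18 hrs; beta-lactamase reporter read by CCF4 fluorescence after 2 hrs at RT.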

[8] = target: Bile acid receptor (Homo sapiens) (UniProt Q96RI1); assay: qHTS assay for small molecule agonists of farnesoid X receptor signaling (AID 588527; calls by dose curve; further: series mostly up to about 77 µM); details: HEK293T FXR-UAS-bla, beta-lactamase ratio, 16 h; stronger effect = higher value
Method in brief: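 Read-out: beta-lactamase reporter fluorescence with CCF4 substrate in GeneBLAzer FXR-UAS-bla HEK293T cells, after 16 h compound exposure at 37 C. Response scaled between DMSO basal (0%) and chenodeoxycholic acid at 100 uM (100%).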

[9] = target: Peroxisome proliferator-activated receptor delta (Homo sapiens) (UniProt Q03181); assay: qHTS assay for small molecule agonists of peroxisome proliferator-activated receptor delta signaling (AID 588534; calls by dose curve)
Method in brief: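 Cell-based beta-lactamase reporter assay run in agonist mode: cells seeded and incubated 5 hrs at 37 C, compounds added and incubated 18 hrs at 37 C. CCF4 dye fluorescence read after 2 hrs at RT; EC50 and efficacy from Hill fits.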

[10] = target: Peroxisome proliferator-activated receptor gamma (Homo sapiens) (UniProt P37231); assay: qHTS assay for small molecule agonists of peroxisome proliferator-activated receptor gamma signaling (AID 588536; active means well fitted curve in the direction sought with a large enough effect in the signal ratio, with a control signal flat, not every such curve was filed as active; the % refers to the signal ratio)
Method in brief: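 Test agents, titrated, stimulated HEK293 UAS-bla cells overnight (16 h, 37 C). Substrate CCF4 was then added for two hours at room temperature before fluorescence reading.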

[11] = target: Vitamin D3 receptor (Homo sapiens) (UniProt P11473); assay: qHTS assay for small molecule agonists of vitamin D receptor signaling (AID 588543; calls by dose curve)
Method in brief: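 Reporter cells (HEK293T, VDR-UAS-bla) were seeded in medium with 2% charcoal-stripped serum and incubated 5 h, then compounds in concentration series were added for 16 h at 37 °C. Stimulation was scaled between DMSO basal and 50 nM 1α,25-dihydroxyvitamin D3.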

[12] = target: Thyroid hormone receptor beta (Homo sapiens) (UniProt P10828); assay: qHTS assay for small molecule agonists of thyroid hormone receptor beta signaling (AID 588545; calls by dose curve)
Method in brief: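 TR-UAS-bla GripTite HEK 293 cells (2500/well, medium with 2% charcoal/dextran FBS) were treated in agonist mode for 18 h at 37 C, titrated. Beta-lactamase was read by CCF4 ratio after 2 h; normalized to 10 nM T3 (100%) and DMSO, Hill-fitted for EC50 and efficacy.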

[13] = target: Thyroid hormone receptor beta (Homo sapiens) (UniProt P10828); assay: qHTS assay for small molecule antagonists of thyroid hormone receptor beta signaling (AID 588547; active means well fitted inhibition curve with a large enough effect in the signal ratio, with a control signal flat, not every such curve was filed as active; the % refers to the signal ratio;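 further: cells stimulated with 0.4 nM T3 agonist during compound exposure; series mostly up to about 77 µM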); details: TR-UAS-bla HEK293, beta-lactamase ratio, antagonist mode, 18 h
Method in brief: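 TR-UAS-bla GripTite HEK293 cells in 2% charcoal/dextran FBS medium; compounds 0.59 nM to 92 uM with T3 at 0.4nM final, 18 h at 37 C. Beta-lactamase read by CCF4 fluorescence (460/530 nm); Hill fits gave IC50 and efficacy.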

[14] = qHTS assay for small molecule agonists of the antioxidant response element (ARE) signaling pathway (AID 651741; active means well fitted activation curve with a large enough effect in the signal ratio; the % refers to the signal ratio; further: potency means the concentration at half of the fitted maximal effect)
Method in brief: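 HepG2 ARE-bla cells plated at 2,000 cells/well and incubated 5 h at 37 C/5% CO2 received 23 nL compound in DMSO. After 16 h at 37 C, LiveBLAzer B/G FRET substrate was applied for 2 h at room temperature and fluorescence read.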

[15] = qHTS assay for small molecule activators of the p53 signaling pathway (AID 651743; active means well fitted activation curve with a large enough effect in the signal ratio, not every such curve was filed as active; the % refers to the signal ratio; further: series mostly up to about 92 µM); details: HCT-116 p53RE-bla, beta-lactamase FRET ratio, 16 h; activation: stronger effect = higher value
Method in brief: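 HCT-116 p53RE-bla, 4,000 cells/well; 5 h settle; cpd/DMSO 16 h, 37 C; LiveBLAzer B/G 2 h RT; fluorescence intensity.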

[16] = qHTS assay for environmental chemicals that activate the Aryl hydrocarbon Receptor (AhR) signaling pathway (AID 651777); details: 1A2-DRE human hepatoma cells, luciferase, 24 h; activation: stronger effect = higher value; further: nearly all actives have a fitted effect of over 15% in size
Method in brief: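 Human hepatoma 1A2-DRE cells, stably carrying a dioxin response element and CYP1A2 promoter driving luciferase, were exposed to compounds for 24 hr at 37 C and 5% CO2. Luciferase signal was then read after 30 min One-Glo at room temperature.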

[17] = target: Nuclear receptor ROR-gamma (Homo sapiens) (UniProt P51449); assay: qHTS assay for small molecule antagonists of the retinoid-related orphan receptor gamma (ROR-gamma) signaling pathway (AID 651802); further: nearly all actives have a fitted effect of over 60% in size; further: potency means the concentration at half of the fitted maximal effect
Method in brief: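 CHO cells carrying TET-inducible ROR-gamma and an ROR response element–luciferase reporter were exposed to compound, then induced with doxycycline. After 16hr at 37C, luminescence was read; lower signal indicates antagonism.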

[18] = target: Nuclear receptor subfamily 1 group I member 2 (Rattus norvegicus) (UniProt Q9R1A7); assay: qHTS assay for small molecule activators of the rat pregnane X receptor (rPXR) signaling pathway (AID 651751; call rule not given here); details: rPXR reporter cells, luciferase (One-Glo), 24 h
[19] = qHTS assay for small molecule activators of the human pregnane X receptor (PXR) signaling pathway (AID 720659; call rule not given here)
[20] = target: Glucocorticoid receptor (Homo sapiens) (UniProt P04150); assay: qHTS assay for small molecule antagonists of glucocorticoid receptor signaling (AID 588533; active means well fitted inhibition curve with a large enough effect in the signal ratio, with a control signal flat, not every such curve was filed as active; the % refers to the signal ratio;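 further: cells stimulated with 2 nM dexamethasone as agonist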; further: potency means the concentration at half of the fitted maximal effect)
Method in brief: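 Antagonist-mode qHTS: compound titrations added to GRE-bla HeLa cells, then dexamethasone 2 nM final; 18 h, 37 C. CCF4 FRET fluorescence normalized to dexamethasone and DMSO; IC50 from Hill fit.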

Peroxisome proliferator-activated receptor gamma (Homo sapiens), sequence (P37231 whole entry, looked up): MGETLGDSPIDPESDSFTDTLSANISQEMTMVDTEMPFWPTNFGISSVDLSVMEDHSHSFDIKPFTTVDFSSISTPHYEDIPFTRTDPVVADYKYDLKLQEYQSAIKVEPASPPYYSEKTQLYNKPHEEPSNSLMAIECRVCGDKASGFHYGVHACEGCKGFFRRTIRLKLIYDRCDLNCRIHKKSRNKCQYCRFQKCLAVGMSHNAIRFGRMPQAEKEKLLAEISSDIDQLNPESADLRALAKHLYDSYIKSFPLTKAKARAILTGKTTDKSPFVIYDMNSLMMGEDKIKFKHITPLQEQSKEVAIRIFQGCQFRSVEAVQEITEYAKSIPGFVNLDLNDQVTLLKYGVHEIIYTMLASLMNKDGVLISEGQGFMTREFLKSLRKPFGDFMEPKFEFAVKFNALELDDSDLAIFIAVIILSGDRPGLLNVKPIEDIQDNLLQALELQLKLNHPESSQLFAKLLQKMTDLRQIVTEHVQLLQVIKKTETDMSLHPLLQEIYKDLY
Nuclear receptor ROR-gamma (Homo sapiens), sequence (P51449 whole entry, looked up): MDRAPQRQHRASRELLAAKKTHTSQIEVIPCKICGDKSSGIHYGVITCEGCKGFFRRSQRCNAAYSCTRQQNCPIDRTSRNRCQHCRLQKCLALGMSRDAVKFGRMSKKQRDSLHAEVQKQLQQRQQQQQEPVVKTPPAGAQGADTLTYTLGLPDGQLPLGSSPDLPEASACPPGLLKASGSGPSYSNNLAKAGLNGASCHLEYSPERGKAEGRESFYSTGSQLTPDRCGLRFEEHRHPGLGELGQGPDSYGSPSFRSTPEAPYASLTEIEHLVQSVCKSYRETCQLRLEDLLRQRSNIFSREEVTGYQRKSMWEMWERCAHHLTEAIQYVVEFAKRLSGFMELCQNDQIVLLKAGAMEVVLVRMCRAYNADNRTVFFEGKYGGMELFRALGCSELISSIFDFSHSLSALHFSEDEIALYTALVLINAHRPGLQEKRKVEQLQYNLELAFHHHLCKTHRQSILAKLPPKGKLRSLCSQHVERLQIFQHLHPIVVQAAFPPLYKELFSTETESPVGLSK
Peroxisome proliferator-activated receptor delta (Homo sapiens), sequence (Q03181 whole entry, looked up): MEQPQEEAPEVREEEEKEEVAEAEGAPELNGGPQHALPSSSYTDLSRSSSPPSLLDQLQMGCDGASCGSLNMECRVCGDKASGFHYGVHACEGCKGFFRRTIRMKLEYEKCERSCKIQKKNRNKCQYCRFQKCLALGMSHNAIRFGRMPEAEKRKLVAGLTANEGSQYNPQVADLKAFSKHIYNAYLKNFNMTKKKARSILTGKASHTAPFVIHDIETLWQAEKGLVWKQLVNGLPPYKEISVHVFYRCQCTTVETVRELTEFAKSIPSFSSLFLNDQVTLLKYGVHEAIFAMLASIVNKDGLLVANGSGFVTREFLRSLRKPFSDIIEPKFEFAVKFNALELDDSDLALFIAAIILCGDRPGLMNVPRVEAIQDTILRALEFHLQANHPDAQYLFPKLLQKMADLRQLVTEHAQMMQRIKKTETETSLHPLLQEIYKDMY
Glucocorticoid receptor (Homo sapiens), sequence (P04150 whole entry, looked up): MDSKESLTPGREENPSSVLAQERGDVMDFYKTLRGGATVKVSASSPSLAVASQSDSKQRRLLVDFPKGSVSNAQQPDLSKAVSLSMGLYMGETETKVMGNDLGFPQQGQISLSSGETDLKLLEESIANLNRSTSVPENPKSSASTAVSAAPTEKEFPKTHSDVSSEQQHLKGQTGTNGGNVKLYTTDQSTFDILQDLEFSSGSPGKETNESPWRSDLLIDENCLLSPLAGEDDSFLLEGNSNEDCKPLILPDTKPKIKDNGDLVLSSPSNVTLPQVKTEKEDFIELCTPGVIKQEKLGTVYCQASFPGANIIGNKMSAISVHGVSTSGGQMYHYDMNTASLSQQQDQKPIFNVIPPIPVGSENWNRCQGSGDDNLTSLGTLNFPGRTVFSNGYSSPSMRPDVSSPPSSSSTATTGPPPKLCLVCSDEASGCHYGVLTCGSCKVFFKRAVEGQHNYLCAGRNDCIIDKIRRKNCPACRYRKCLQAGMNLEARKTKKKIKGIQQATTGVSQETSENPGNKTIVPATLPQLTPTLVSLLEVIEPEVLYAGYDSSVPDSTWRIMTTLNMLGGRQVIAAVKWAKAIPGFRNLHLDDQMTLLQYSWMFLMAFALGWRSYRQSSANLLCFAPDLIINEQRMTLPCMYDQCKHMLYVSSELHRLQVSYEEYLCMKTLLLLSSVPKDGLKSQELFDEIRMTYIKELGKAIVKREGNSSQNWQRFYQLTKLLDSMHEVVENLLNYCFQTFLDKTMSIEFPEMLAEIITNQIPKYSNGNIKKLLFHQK
Voltage-gated inwardly rectifying potassium channel KCNH2 (Homo sapiens), sequence (Q12809 whole entry, looked up): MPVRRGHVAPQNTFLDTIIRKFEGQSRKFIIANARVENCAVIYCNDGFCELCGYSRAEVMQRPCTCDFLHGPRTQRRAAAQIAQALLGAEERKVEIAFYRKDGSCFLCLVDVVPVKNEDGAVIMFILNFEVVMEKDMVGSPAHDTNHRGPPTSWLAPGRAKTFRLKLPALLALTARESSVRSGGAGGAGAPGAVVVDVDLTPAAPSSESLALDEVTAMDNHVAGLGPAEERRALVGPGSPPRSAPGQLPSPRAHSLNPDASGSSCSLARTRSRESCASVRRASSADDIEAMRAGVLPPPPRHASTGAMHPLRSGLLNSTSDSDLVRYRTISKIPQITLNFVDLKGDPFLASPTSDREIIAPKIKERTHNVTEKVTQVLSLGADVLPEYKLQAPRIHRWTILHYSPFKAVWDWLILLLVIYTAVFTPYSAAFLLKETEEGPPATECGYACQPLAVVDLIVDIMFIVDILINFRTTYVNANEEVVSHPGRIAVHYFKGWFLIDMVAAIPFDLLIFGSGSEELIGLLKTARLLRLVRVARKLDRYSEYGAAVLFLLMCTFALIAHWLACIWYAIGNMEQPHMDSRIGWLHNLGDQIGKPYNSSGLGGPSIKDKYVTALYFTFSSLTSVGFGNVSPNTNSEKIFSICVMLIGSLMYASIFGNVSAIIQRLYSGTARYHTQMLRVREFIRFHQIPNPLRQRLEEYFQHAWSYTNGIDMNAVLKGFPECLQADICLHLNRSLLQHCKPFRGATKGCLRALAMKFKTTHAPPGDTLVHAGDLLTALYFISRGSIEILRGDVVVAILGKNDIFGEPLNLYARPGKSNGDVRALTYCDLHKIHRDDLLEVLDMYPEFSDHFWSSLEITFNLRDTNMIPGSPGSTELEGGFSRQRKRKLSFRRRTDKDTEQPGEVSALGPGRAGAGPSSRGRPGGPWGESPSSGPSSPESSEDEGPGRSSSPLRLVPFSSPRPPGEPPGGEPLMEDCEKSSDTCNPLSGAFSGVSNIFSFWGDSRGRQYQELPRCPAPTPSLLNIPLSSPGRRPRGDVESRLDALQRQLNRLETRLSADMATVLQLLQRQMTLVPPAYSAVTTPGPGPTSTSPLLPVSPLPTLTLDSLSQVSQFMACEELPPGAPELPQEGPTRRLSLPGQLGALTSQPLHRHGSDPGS
Thyroid hormone receptor beta (Homo sapiens), sequence (P10828 whole entry, looked up): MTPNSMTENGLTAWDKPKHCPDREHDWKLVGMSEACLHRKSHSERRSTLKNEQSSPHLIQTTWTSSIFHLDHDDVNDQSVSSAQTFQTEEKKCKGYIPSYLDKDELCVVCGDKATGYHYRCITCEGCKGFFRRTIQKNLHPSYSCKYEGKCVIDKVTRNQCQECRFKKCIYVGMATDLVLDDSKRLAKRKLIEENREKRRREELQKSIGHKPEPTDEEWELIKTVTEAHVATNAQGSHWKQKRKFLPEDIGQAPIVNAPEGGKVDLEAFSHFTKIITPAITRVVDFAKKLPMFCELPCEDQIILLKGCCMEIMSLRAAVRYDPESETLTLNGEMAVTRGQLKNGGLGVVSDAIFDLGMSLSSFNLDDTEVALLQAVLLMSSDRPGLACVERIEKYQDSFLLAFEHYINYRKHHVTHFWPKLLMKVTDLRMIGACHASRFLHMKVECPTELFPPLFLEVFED
Estrogen receptor (Homo sapiens), sequence (P03372 whole entry, looked up): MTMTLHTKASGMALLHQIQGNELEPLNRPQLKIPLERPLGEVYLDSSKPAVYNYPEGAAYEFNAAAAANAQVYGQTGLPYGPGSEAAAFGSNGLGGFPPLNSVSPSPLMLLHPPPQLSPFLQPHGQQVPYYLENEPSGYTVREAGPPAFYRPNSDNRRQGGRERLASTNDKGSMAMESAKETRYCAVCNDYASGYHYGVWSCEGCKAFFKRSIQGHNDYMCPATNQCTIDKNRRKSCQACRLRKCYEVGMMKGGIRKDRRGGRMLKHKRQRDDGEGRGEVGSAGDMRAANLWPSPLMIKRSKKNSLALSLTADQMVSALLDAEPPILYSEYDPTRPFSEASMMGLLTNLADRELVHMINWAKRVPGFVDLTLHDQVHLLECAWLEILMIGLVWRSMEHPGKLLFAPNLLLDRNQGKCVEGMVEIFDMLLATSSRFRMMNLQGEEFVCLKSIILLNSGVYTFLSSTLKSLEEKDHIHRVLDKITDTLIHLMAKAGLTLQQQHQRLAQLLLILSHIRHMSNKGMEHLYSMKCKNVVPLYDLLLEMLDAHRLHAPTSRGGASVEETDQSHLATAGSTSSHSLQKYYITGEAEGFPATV
Nuclear receptor subfamily 1 group I member 2 (Rattus norvegicus), sequence (Q9R1A7 whole entry, looked up): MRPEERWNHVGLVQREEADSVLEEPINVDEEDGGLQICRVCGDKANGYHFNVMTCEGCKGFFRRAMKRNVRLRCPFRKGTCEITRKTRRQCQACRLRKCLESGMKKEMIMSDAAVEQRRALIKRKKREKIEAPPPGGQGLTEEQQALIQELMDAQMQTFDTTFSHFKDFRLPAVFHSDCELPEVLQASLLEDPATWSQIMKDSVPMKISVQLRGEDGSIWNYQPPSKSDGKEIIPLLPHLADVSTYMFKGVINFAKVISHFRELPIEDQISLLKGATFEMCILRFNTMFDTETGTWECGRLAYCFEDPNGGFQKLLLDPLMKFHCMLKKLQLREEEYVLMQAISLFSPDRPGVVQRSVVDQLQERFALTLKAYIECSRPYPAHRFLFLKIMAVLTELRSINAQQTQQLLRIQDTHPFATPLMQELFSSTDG

| Compound | Potency [1] | Potency [2] | Potency [3] | Potency [4] | Potency [5] | Potency [6] | Potency [7] | activation [8] | outcome [9] | outcome [10] | outcome [11] | outcome [12] | activity change % (negative = inhibition) [13] | Potency [14] | activation [15] | activation [16] | Potency [17] | max response [18] | outcome [19] | Potency [20] |
| --- | --- | --- | --- | --- | --- | --- | --- | --- | --- | --- | --- | --- | --- | --- | --- | --- | --- | --- | --- | --- |
| CN1C[C@H](C(=O)N[C@]2(C)O[C@@]3(O)C4CCCN4C(=O)[C@H](Cc4ccccc4)N3C2=O)C[C@@H]2c3cccc4[nH]cc(c34)C[C@H]21 (stereo partly specified) | 11.2 µM (active) | – | – | – | – | – | – | – | – | – | – | – | – | – | – | – | – | – | – | – |
| CN=C=S | inactive | inactive | inactive | inactive | inactive | inactive | 20 µM (active) | 2.73% (inactive) and -2.27% (inactive) | inactive | inactive | inactive | inactive | -1.38% (inactive) and -7.2% (inactive) | inactive | -0.537% (inactive) and -2.4% (inactive) | 0.215% (inactive) and 0.204% (inactive) | inactive | 1.38% (inactive) and 4.99% (inactive) | inactive | – |
| Cc1ccccc1N | inactive | inactive | inactive | inactive | inactive | – | – | – | inactive | – | – | inactive | 0.476% (inactive) and 3.77% (inactive) | inactive | -1.62% (inactive) and -3.19% (inactive) | 4.33% (inactive) and 3.03% (inactive) | inactive | -2.81% (inactive) and 0.311% (inactive) | inactive | – |
| CCC[CH2][Sn]([Cl])([Cl])[Cl] | inactive | inactive | inactive | inactive | inactive | inactive | inactive | -3.23% (inactive) and -2.97% (inactive) | inactive | inactive | – | inactive | 9.88% (inactive) | 13.3 µM (active) | 0.255% (inactive) and 3.17% (inactive) | 0.348% (inactive) and 0.965% (inactive) | inactive | 2.08% (inactive) and 0.146% (inactive) | inactive | inactive |
| C=CCc1ccc(OC)c(OC)c1 | – | – | – | – | – | – | – | 0.141% (inactive) | inactive | – | – | – | – | – | – | – | – | – | – | – |
| CCCCCCCCCCCC(=O)O | – | – | – | – | – | – | – | – | inactive | – | – | – | – | – | – | – | – | – | – | – |
| c1nc[nH]n1 | inactive | inactive | inactive | inactive | inactive | inactive | inactive | 0.583% (inactive) | inactive | inactive | inactive | – | – | – | -1.22% (inactive) | -0.221% (inactive) | inactive | 0.756% (inactive) | inactive | inactive |
| C[C@]12CC[C@H]3[C@@H](CCC4=CC(=O)CC[C@@]43C)[C@@H]1CC[C@@H]2O | – | inactive | inactive | inactive | inactive | – | – | – | inactive | – | inactive | inactive | 14.5% (inactive) | – | -0.245% (inactive) | -1.35% (inactive) | 26.6 µM (active) | 3.05% (inactive) | inactive | 7.08 µM (active) |
| c1ccc(-c2ccccc2)cc1 | 44.7 µM (active) | – | inactive | inactive | inactive | inactive | inactive | -2.99% (inactive) and -4% (inactive) | inactive | inactive | – | inactive | -3.07% (inactive) and -0.354% (inactive) | inactive and 54.5 µM (active) | 2.71% (inactive) and -2.97% (inactive) | -0.623% (inactive) and 2.83% (inactive) | inactive | – | – | inactive |
| C=CC1CC=CCC1 (stereo unspecified) | inactive | inactive | inactive | inactive | – | inactive | inactive | 1.2% (inactive) and -0.94% (inactive) | inactive | inactive | inactive | inactive | 13.7% (inactive) and -3.35% (inactive) | inactive | -3.44% (inactive) | 0.186% (inactive) and 0.879% (inactive) | – | -0.819% (inactive) and 2.71% (inactive) | inactive | inactive |
| Oc1cccc(O)c1O | – | – | – | – | – | – | – | – | inactive | – | – | – | – | – | – | – | – | – | – | – |
| C=C(C)[C@H]1CC=C(C)C(=O)C1 | – | – | – | – | – | – | – | – | inactive | – | – | – | – | – | – | – | – | – | – | – |
| CCCCCCCCCCCCCC(=O)O | – | – | – | – | – | – | – | 0.574% (inactive) | – | – | – | – | – | – | – | – | – | – | – | – |
| CC1=CCC2CC1C2(C)C (stereo unspecified) | – | – | – | – | – | – | – | – | inactive | – | – | – | – | – | – | – | – | – | – | – |
| Cc1ccc([N+](=O)[O-])cc1C | inactive | inactive | inactive | inactive | inactive | inactive | inactive | -0.387% (inactive) and 0.526% (inactive) | inactive | inactive | inactive | inactive | 13% (inactive) and 10.3% (inactive) | inactive | – | -0.487% (inactive) and 1.08% (inactive) | inactive | 1.14% (inactive) and -0.13% (inactive) | inactive | – |
| O=NN(c1ccccc1)c1ccccc1 | inactive | inactive | inactive | inactive | inactive | inactive | inactive | -0.746% (inactive) and 1.47% (inactive) | inactive | inactive | – | inactive | -20.2% (inactive) and 4.93% (inactive) | – | -0.087% (inactive) and -2.72% (inactive) | 0.195% (inactive) and 0.974% (inactive) | inactive | 2.63% (inactive) and 4.55% (inactive) | inactive | inactive |
| O=C(Cl)/C=C/C(=O)Cl | inactive | inactive | inactive | inactive | inactive | inactive | inactive | 1.15% (inactive) | inactive | inactive | inactive | inactive | 2.64% (inactive) | inactive | -2.72% (inactive) | -0.935% (inactive) | inactive | 0.356% (inactive) | inactive | inactive |
